Screens from PubChem.
The list is not random: actives were taken first. Their share in the collection is about 2.5%.
AI-2 QS modul: Vibrio harveyi AI-2 quorum sensing modulators, primary screen, JMH597 strain, luminescence/OD600 ratio; Vibrio harveyi JMH597 AI-2 luminescence/OD600 ratio, 9 h; active compounds read low; strain lacks LuxN and CqsS sensors; 0 = neutral-control median; activity change, % at 7.5 µM; 300,000 tested, 0.4% active; in the data active means activity change below about -75%, passing the limit was not always enough;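 further: luminescence divided by OD600 gain over 9 h not by final OD600 alone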
Efflux pump mplx: inhibitors of Candida efflux pumps in yeast, primary screen, S. cerevisiae, Nile Red, multiplex; S. cerevisiae Candida pump triplex; inhibition, % at 10 µM; 330,000 tested, 0.44% active; AID 485275, 2010;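 active means plate passing quality check with inhibition over a set limit, or well fluorescence over plate mean plus 4 SD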;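 further: Nile Red retained in pooled yeast measured as flow cytometry median fluorescence; 0% = buffer negative control and 100% = Enniatin B positive control; higher means more Nile Red kept so more efflux inhibition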
Mot1-301 SUMO: yeast Mot1-301 growth rescue at high temperature, primary screen, SUMOylation pathway inhibitor project, S. cerevisiae, ATP luminescence, 38.5C. S. cerevisiae Mot1-301 growth rescue; percent above DMSO median, 100 means doubled. growth rescue, % at 18.8 µM. 320,000 tested, 1% active;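 active means every valid replicate shows activation above 250% relative to neutral control wells; inactive means the rest, any valid replicate at or below 250%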;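 further: OY570 slx delta 5 strain wells were the positive control but not used for scaling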
ATG4B inh: ATG4B protease inhibitors, primary screen, biochemical, fluorescence, uHTS; ATG4B cleavage of LC3-PLA2, NBD-HPC fluorescence, 1 h; AID 504462, 2011; Cysteine protease ATG4B (Homo sapiens), Q9Y4P1; inhibition, % at 8.33 µM; 340,000 tested, 0.51% active; in the data active means inhibition above about 40%
Target sequence (Q9Y4P1 whole entry, looked up): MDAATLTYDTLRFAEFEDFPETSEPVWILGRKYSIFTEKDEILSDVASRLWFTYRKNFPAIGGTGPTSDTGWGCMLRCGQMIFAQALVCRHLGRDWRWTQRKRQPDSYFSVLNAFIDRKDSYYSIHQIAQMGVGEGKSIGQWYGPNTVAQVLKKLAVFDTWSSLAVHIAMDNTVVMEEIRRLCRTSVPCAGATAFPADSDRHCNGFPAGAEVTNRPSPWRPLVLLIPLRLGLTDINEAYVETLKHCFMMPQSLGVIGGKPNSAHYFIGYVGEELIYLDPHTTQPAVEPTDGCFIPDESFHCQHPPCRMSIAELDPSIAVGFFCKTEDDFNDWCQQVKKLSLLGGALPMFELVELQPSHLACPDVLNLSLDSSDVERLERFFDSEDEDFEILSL
V-ATPase pH: regulators of yeast V-ATPase proton pumping, primary screen, pHLuorin cytosolic pH fluorescence. S. cerevisiae. AID 504577, 2011. response, % at 10 µM. 350,000 tested, 0.37% active; in the data active means response mostly above about 7.3%, no sharp cut-off; inactive means mostly below about 5.4%; further: actives read high
Cmpd fluor yeast: compound fluorescence in yeast efflux pump counter-screen. 1,700 tested, 4% active. shares compounds with Efflux pump mplx. AID 588517. fluorescence ratio to DMSO, % at 10 µM. S. cerevisiae AD/pABC3, flow cytometry;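 active means fluorescence ratio to DMSO above its plate's cutoff, the plate mean ratio plus 5 SD, cut at about 210% in these data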;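 further: unstained yeast with no Nile Red so the signal is compound autofluorescence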
CaMdr1 efflux inh: inhibitors of Candida albicans Mdr1 efflux, confirmation, flow cytometry, singleplex, Cherry Pick1 set | inhibition, % at 10 µM | shares compounds with Efflux pump mplx | S. cerevisiae AD/CaMDR1, Nile Red efflux | 1,700 tested, 1% active; in the data active means inhibition above about 26%;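 further: 0% = DMSO vehicle and 100% = reference inhibitor; higher means more Nile Red retained so more efflux inhibition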
Cdr2 pump inh: inhibitors of Candida albicans Cdr2 efflux pump, confirmation, S. cerevisiae AD/CaCDR2, flow cytometry, cherry pick 1, singleplex. shares compounds with Efflux pump mplx. Nile Red retention. Nile Red retention ratio vs DMSO, % at 10 µM. 1,700 tested, 4% active; in the data active means Nile Red retention ratio vs DMSO above about 190%;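 further: higher ratio means more blocking of Cdr2 efflux of the dye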
Cdr1 pump inh: inhibitors of Candida albicans Cdr1 efflux pump, confirmation, S. cerevisiae AD/CaCDR1, flow cytometry, cherry pick 1, singleplex | shares compounds with Efflux pump mplx | Nile Red efflux | inhibition, % at 10 µM | 1,700 tested, 1% active;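 active means inhibition above the screen-wide mean plus twice its standard deviation, cut at about 32% in these data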
Starred values were filed as active, the others as inactive; . = no result given; + = active, no number.

SMILES	AI-2 QS modul	Efflux pump mplx	Mot1-301 SUMO	ATG4B inh	V-ATPase pH	Cmpd fluor yeast	CaMdr1 efflux inh	Cdr2 pump inh	Cdr1 pump inh
COc1cc(NC(=O)CN2C(=O)NC3(CCOc4ccccc43)C2=O)cc(OC)c1 (configuration not stated)	.	0	9	14	-1	.	.	.	.
O=C(O)c1cccc(-c2ccc(/C=c3/sc4nc5ccccc5n4c3=O)o2)c1	25	3.9*	4	8	-3	133	0	262*	0
COc1ccc(NC(=O)CSc2nc3c(c(=O)n2-c2ccccc2OC)SCC3)cc1	34	1.1*	-3	-16	-7	79	0	93	0
Cc1ccc(Cl)cc1N1CCN(c2cccc[n+]2C)CC1	33	2.2*	20	6	5	95	0	92	0
O=C(CCS(=O)(=O)c1ccccc1Cl)NCCC1=CCCCC1	10	3	43	-6	0	.	.	.	.
COc1ccc2sc(-c3ccccc3OC)c(-c3ccc(OCCN(C)C)cc3)c2c1	.	196*	.	2	-1	124	2	+	1
CC(=O)OCC(=O)Nc1c(C)cc(C)cc1C	-3	0	-8	-5	0	.	.	.	.
CC1(C)CC[C@]2(C(=O)O)CC[C@]3(C)C(=CCC4[C@@]5(C)CC[C@H](O)C(C)(C)C5CC[C@]43C)C2C1 (some centres not stated)	33	1.4*	-19	-10	-3	81	0	97	0
c1ccc2c(c1)Cc1cc(CN3CCOCC3)ccc1-2	3	5.9*	52	-15	0	84	0	122	0
O=C1NC(=S)SC1=Cc1ccccc1Cl	.	.	.	4	-2	.	.	.	.
Cc1ccc(CNS(=O)(=O)c2ccc3c(c2)CCN3C(=O)C2CCC2)cc1	8	0	142	2	2	102	0	99	0
CC(C)N(C(=O)CSc1nnc(-c2cc3ccccc3cc2O)n1Cc1ccco1)C(C)C	2	0	-1	-7	-2	.	.	.	.
O=C(Nc1nnc(-c2ccc(F)cc2)s1)Nc1ccccc1F	12	0.8*	2	3	3	102	0	108	0
O=C(Cc1ccccc1)NNC(=S)Nc1ccc(Cl)cc1	-2	0	0	-1	-2	.	.	.	.
COc1ccc(C(=O)NC(=S)Nc2ccc3[nH]c(=O)[nH]c3c2)c(OC)c1	-5	0	-7	-8	2	108	0	106	0
O=C(NNC(=O)c1cccc([N+](=O)[O-])c1)c1ccncc1	3	0	-9	0	-1	.	.	.	.
O=C(NC(=S)Nc1ccc2nc[nH]c2c1)c1ccccc1	33	0	-13	-9	.	105	0	101	0
Nc1nc2c(F)cccc2s1	13	2.2*	14	-2	-2	99	0	105	0
COc1ccc(-c2sc3ccc(OC)cc3c2-c2ccc(OCCN3CCOCC3)cc2)cc1	.	52*	.	3	1	100	16	96	55*
COc1cc(C(=O)NC2CCCc3c2cnn3-c2ccccc2F)cc(OC)c1OC (configuration not stated)	14	0	0	-1	3	.	.	.	.
O=C(COC(=O)CC1CC2CCC1C2)NCc1ccc(F)cc1 (configuration not stated)	.	0	-18	-1	1	.	.	.	.
